# Source: PubChem (National Center for Advancing Translational Sciences (NCATS))
# ALDH1A1 inh = ALDH1A1 (human) enzyme inhibition. P00352. AID 1030. 220,000 compounds, 7.3% hits. Purified ALDH1A1, NADH fluorescence, propionaldehyde substrate. Potency, µM (titrated, usually from 75.3 µM), for the others: at the top dose activity, negative = inhibition, actives largely listed as inhibitors;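 note: potency is the fitted concentration of half-maximal effect; plate controls were no enzyme wells and a reference inhibitor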
# IMPase Li inh = cell-permeable IMPase inhibitors with lithium potentiation | CHO-M1 cells, IP1 TR-FRET (IP-One), carbachol + lithium | Potency, µM (doses to about 59.4 µM), for inactives: at the highest dose activity, negative = IMPase inhibition, usual class: inhibitors | 210,000 compounds, 0.35% hits; active = well fitted inhibition curve with a large enough effect; inconclusive = small, poorly fitted or top-dose-only effect; inactive = no such curve, though single readings can be large or run the other way;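 note: IP1 builds up when IMPase is blocked and the TR-FRET signal falls; potency is the fitted concentration of half-maximal effect; plate controls were basal vehicle for no effect and high inhibitor control for full effect; nearly all actives have a fitted effect of over 50% in size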
#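 CHO cells stably expressing M1 receptor (2000/well, cultured 16–30 h) treated 30 min at 37C with compound plus low lithium. Cytosolic IP1 by TR-FRET (665/620 ratio and 620 channel) after 10 min lysis; AC50 by Hill fit.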
# PNC inhibitor = inhibitors of perinucleolar compartment assembly; AID 2417; activity change (PNC), negative = inhibition, % at 10 µM; PC3M PTB-GFP, PNC prevalence imaging, 16 h; stronger effect = lower value; 140,000 compounds, 3.1% hits;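 active = readout at or below -70, meaning at least 70% loss of cells showing the perinucleolar compartment, a nuclear body marking cancer cells; inconclusive = readout between -30 and a set limit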;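 note: plate controls were DMSO wells for no effect and camptothecin positive control wells for full effect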
#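 Read-out is percentage of cells bearing a perinucleolar compartment, from automated 20x imaging of fixed, Hoechst-stained PC3M PTB-GFP cells. Cells were seeded 4 h, then exposed 16 h to compound (23 nl of library stock) in duplicate plates.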
# IMPase cell inh = membrane-permeable compound that blocks inositol monophosphatase. CHO-M1 cells, IP1 accumulation, HTRF TR-FRET ratio. inhibition (IP1 accumulation), % at 46.1 µM. 120,000 tested, under 10 active; active = well fitted curve in the direction sought with a large enough effect in the signal ratio, not every such curve was filed as active; inconclusive = small, poorly fitted or top-dose-only effect, or a change in a side signal; inactive = no such curve, though single readings can be large or run the other way; the % refers to the signal ratio;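 note: cells stimulated with carbachol in lithium chloride buffer; plate controls were DMSO basal wells for no effect and reference inhibitor wells for full effect; higher means more IMPase inhibition seen as more IP1 and lower FRET ratio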
# Target sequence (P97697 whole entry, looked up): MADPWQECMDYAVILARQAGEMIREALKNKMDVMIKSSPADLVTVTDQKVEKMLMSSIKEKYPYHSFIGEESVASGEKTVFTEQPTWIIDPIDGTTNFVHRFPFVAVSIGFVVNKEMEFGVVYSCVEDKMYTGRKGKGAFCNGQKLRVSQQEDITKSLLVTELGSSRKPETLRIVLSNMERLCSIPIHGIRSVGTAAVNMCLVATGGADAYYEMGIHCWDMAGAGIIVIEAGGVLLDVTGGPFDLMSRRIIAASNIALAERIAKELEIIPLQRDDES
#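 CHO-M1, 2000 cells/well, cultured 16–30 h; cpd up to 46 uM; carbachol (50 uM solution, stimulation buffer w/ 50 mM LiCl, pH 7.4), 30 min 37C; IP-One TR-FRET, 10 min RT; Ex 320/Em 665, 620; Hill-fit AC50.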
# HPGD inh = HPGD (human) dehydrogenase inhibition. purified HPGD, NADH fluorescence kinetic, PGE2 substrate. Potency, µM, for inactives: at the top dose activity change, negative = inhibition, most hits filed as inhibitors. 150,000 compounds, 4.3% hits. AID 894; note: potency is the fitted concentration of half-maximal effect
# Target sequence (P15428 whole entry, looked up): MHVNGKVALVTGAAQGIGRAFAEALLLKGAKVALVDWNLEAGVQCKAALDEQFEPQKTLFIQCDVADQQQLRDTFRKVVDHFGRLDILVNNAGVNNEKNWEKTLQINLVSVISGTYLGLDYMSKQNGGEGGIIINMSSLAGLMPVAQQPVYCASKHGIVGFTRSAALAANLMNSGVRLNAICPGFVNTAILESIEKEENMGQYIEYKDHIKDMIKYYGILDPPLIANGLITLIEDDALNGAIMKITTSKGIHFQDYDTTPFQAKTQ
#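 20 nM HPGD preincubated 15 min at room temperature with compound in 50 mM Tris-HCl pH 8, 0.01% Tween 20. Started with 1 mM NAD+ and 30 uM prostaglandin E2; NADH fluorescence (360/450 nm) read 5 times over 30-s intervals, last minus first.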
# The depositor's hits bear a star; ? = inconclusive; . = not tested or not shown; ! = not confirmed by another sample; [ ] = another dose, or the depositor's remark. Sampled rows, rich in hits. Any-hit rate of the full collection: about 11%. Unless noted, calls come from the whole dose curve; as a rule, active = well fitted inhibition curve with a large enough effect (not every such curve was filed as active); inconclusive = small, poorly fitted or top-dose-only effect, or another doubt; inactive = no such curve, though single readings can be large or run the other way. Unless noted, % is set by controls: 0 for no effect and ±100 for the full control effect.
SMILES,ALDH1A1 inh,IMPase Li inh,PNC inhibitor,IMPase cell inh,HPGD inh
Cc1ccc(C(c2nnnn2Cc2cccs2)N2CCN(C(=O)c3ccco3)CC2)cc1 (configuration not stated),4.5µM*,4%,?,14,10%
COc1cc(NC(=O)CN2C(=O)CN(C)C2=O)c(C)cc1[N+](=O)[O-],-7%,-4%,.,.,.
CC(C)N1C(=O)S/C(=C/c2ccc3c(c2)n(C)c(=O)n3C)C1=O,8.9µM*,9%[38.3 µM],85,4,?
COc1ccc(NC(=O)CN(C)CC(=O)Nc2ccc(Cl)c(S(=O)(=O)N(C)C)c2)cc1,?,5%,.,.,.
CC(=O)Oc1ccc2c(=O)c(N3C(=O)c4ccccc4C3=O)c(C)oc2c1,-4%,-8%,-91*,.,25µM*
Cc1cc(N2CCCC2)n2nc(C)nc2n1,1%,2%,-84*,.,-9%
NN=C1c2cc([N+](=O)[O-])ccc2-c2ccc([N+](=O)[O-])cc21,3%,3%,.,.,.
CCCN1C(=O)/C(=C\c2ccncc2)SC1=Nc1ccccc1,-3%,27%,?,.,32µM*
CCCCCCc1nc2ccccc2c(=O)n1NC(=O)c1c(O)c2cccc3c2n(c1=O)CCC3,2%,-15%[38.3 µM],?,-2,-19%
CCOc1cc(/C=C2\SC(=Nc3ccccc3)N(c3ccccc3)C2=O)ccc1OCC(=O)O,?,-4%,-26,.,-5%
COc1ccccc1S(=O)(=O)CC(O)COc1ccc(F)cc1Cl (configuration not stated),6%,4%,.,.,.
Nc1cc(N)cc(C(=O)OCC(=O)Nc2cc(S(=O)(=O)N3CCCCC3)ccc2Cl)c1,-8%,4%,.,.,.
O=C(c1ccc(S(=O)(=O)N2CCCCC2)cc1)N1CCN(CCN2C(=O)c3cccc4cccc(c34)C2=O)CC1,0.63µM*,17%,.,.,.
Cc1ccc(NC(=O)CCC(=O)OCC(=O)c2ccc(Oc3ccc([N+](=O)[O-])cc3)cc2)c(C)c1,22µM*,10%[38.3 µM],-24,3,-5%
CCn1cc(C(=O)NCCc2ccccc2)c(=O)c2cc(S(=O)(=O)N3CCCC3)ccc21,32µM*,12%,.,.,.
Cc1cccc(NC(=O)NCCc2ccc(Cl)cc2)c1,35µM*,4%,.,.,.
COc1ccc(C(NC(=O)c2ccc(F)cc2)c2ccccc2)cc1 (configuration not stated),22µM*,.,4,1,.
CC(C)CCN1C(=O)c2ccc(C(=O)NCC3CCCO3)cc2C1=O (configuration not stated),4.5µM*,28%[38.3 µM],-2,11,-16%
CCOC(=O)c1c(NC(=O)C2C3C=CC(C3)C2C(=O)O)sc2c1CC(C)CC2 (configuration not stated),-2%,-14%,.,.,.
O=c1cc(N2CCCCC2)c(-c2ccccc2)nn1Cc1cccc(Cl)c1,22µM*,17%[38.3 µM],-22,3,-19%
S=c1[nH]nc(C2CCCCC2)n1/N=C/c1ccccn1,3.5µM*,3%,.,.,.
O=C(CSc1nnc(-c2cccnc2)n1Cc1ccco1)c1ccccc1,?,5%[38.3 µM],16,5,16µM*
O=C(CSc1nc2ccccc2n1S(=O)(=O)c1ccccc1)N1CCCCC1,-6%,-3%[38.3 µM],-6,8,1.8µM*
CCOc1ccc(-c2nnc(SCc3nnc(-c4ccccc4)o3)n2-c2ccccc2F)cc1,4%,11%[38.3 µM],-25,17,13µM*
COc1cccc(C(=O)NCC2CCCO2)c1 (configuration not stated),1%,1%,24,0,8.9µM*
SMILES,ALDH1A1 inh,IMPase Li inh,PNC inhibitor,IMPase cell inh,HPGD inh
O=C(NCN1C(=O)C2C3C=CC(C3)C2C1=O)Nc1nccs1 (configuration not stated),?,0%,-100*,-4,-5%
C=CCC1(O)CCOc2ccccc21 (configuration not stated),3%,7%,.,.,-6%
CCC(=O)Nc1nc2ccc(S(C)(=O)=O)cc2s1,2%,-2%,-100*,-7,-13%
Cc1cc(F)ccc1NCc1cc2c(cc1[N+](=O)[O-])OCO2,11µM*,40%[38.3 µM],7,11[1.84 µM],-17%
Cc1sc(NC(=O)CSc2nnc(C)c(=O)[nH]2)c(C#N)c1C,14µM*,-8%[38.3 µM],13,-2,-17%
O=C(/C=C/c1cn(-c2ccccc2)nc1-c1cccnc1)c1ccco1,?,7%,.,.,.
Cc1cc(C)cc(C(=N)c2ccccc2Cc2cccc3ccccc23)c1,4%[13.5 µM],8%,.,.,-11%
C[C@@]12C(=O)OC(=O)[C@@]1(C)[C@H]1CC[C@@H]2O1,.,.,.,12,.
Cc1cccc2cc(CN(Cc3ccccc3)C(=O)c3cccc(F)c3)c(Cl)nc12,8.9µM*,14%[38.3 µM],10,16,-22%
CO[C@H]1COC(=O)C/C=C\[C@H](C)[C@@H](OC)COC(=O)[C@@H](C)NC(=O)C/C=C\[C@@H]1C,2%[13.5 µM],.,.,.,.
Cc1cccc2cc(C#N)c(SCC(=O)N3CCC(C)CC3)nc12,?,-3%[38.3 µM],-24,-2,?
COC(=O)[C@@H]1CC[C@H](C)[C@@H](c2ccc(C)cc2)N1C(=O)c1ccc(/C=N\O[C@@H](C)c2cc(-c3c(C)cc(C)cc3C)no2)cc1,8%[13.5 µM],.,.,.,.
CN(C)CCCNC(CC(=O)Nc1cccc([N+](=O)[O-])c1)C(=O)O (configuration not stated),5%,1%,-12,.,-13%
CCOC(=O)N/N=C1/C[C@@H](O)[C@@H](O)[C@@H]2[C@@H]3C(=O)N(Cc4ccc5c(c4)OCO5)C(=O)[C@H]3CC[C@@H]12,4%[13.5 µM],.,.,.,.
CCCOCC(C)OCC(C)O (configuration not stated),8%,9%,.,.,-10%
Oc1c(Cl)cc(Cl)cc1Sc1cc(Cl)cc(Cl)c1O,24µM*!,8%,32,.,32µM*!
CC(C)=CC(=O)Nc1nnc(C)s1,-1%,1%,-108*,-1,4%
COc1ccc(-c2nc(S(=O)(=O)c3ccc(C)cc3)c(NCc3ccccc3)o2)cc1,.,.,.,2,.
COc1cccc(-c2nc(NC3CC3)c3ccccc3n2)c1,?,16%,.,.,.
CCN1C(=O)C(O)(CC(=O)c2ccc(-n3cccc3)cc2)c2ccccc21 (configuration not stated),-11%,8%,-100*,-5,-12%
CC1=NN(c2ccc(C)c(C)c2)C(=O)/C1=C\C=C\c1ccc([N+](=O)[O-])o1,8.9µM*,35%,.,.,.
Cn1c(-c2cccc(Br)c2)cnc1NCc1cccnc1,11µM*,28%[38.3 µM],-10,5[1.84 µM],-25%
